Experimental data published in PubChem BioAssay.
For some assays here: Measured potencies and affinities stand elsewhere. The source made the active and inactive calls. Unless noted, no cut-off is given here; in the data, nearly all actives have IC50 up to about 0.98 µM.

tested on: not listed separately; assay: inhibition of 3D7 malaria parasite growth – strain 3D7 (AID 2306; call rule not given here;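 note: 0% = DMSO wells and 100% = chloroquine plus artemisinin control wells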); conditions: P. falciparum 3D7 erythrocytic growth, LDH absorbance, 72 h; at 2 µM; hits give high values

Growth inhibition, active:
Cc1cccc2[nH]c(-c3ccc(-c4ccc(NC(=O)NCc5ccccc5)cc4)s3)nc12 93%
COc1cccc(NC(=O)Nc2ccc(C)c(-c3ccc(C(=O)Nc4ccncc4)cc3)c2)c1 99%
Cc1ccc(O)c(-c2cc(C(=O)Nc3ccc(S(=O)(=O)N4CCCC(C)C4)cc3)[nH]n2)c1 (configuration not stated) 96%
CN(C)CCOC(=O)C1(O)CCC2CC1C2(C)C (configuration not stated) 95%
COc1ccc(C=C2SC(=O)NC2=Nc2ccccc2)c(OC)c1 91%
O=C(Nc1cccc(-c2cccc(-c3nc4ccc(C(F)(F)F)cc4[nH]3)c2)c1)c1ccoc1 99%
Cc1ccc(Sc2ccc(NC(=O)CN3CCN(C(=O)c4ccco4)CC3)cc2)cc1C 92%

molecular target: Calcium-dependent protein kinase 1 (Plasmodium falciparum (isolate 3D7)) (UniProt P62344); assay: PfCDPK1 kinase inhibitors, biochemical, TCAMS library (AID 1159585); conditions: recombinant PfCDPK1, Kinase-Glo ATP depletion luminescence;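 note: inhibitors leave more ATP so luminescence rises with inhibition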
Sequence (P62344 whole entry, looked up): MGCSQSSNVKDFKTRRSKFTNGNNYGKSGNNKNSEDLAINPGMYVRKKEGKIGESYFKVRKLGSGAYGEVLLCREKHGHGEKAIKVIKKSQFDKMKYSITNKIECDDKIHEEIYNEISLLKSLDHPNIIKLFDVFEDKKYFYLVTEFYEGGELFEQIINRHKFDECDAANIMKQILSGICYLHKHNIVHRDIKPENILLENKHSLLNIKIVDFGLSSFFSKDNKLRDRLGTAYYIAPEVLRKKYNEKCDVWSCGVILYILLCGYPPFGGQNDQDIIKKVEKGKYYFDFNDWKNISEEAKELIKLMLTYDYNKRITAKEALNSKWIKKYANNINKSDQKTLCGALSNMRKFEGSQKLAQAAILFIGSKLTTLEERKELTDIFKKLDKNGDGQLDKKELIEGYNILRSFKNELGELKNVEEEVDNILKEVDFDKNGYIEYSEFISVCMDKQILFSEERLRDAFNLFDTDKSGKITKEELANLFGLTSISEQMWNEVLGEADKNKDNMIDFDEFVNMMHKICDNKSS

outcome, inactive:
O=C(N[C@@H](Cc1ccccc1)C(=O)NC1CCCCC1)c1ccc(O)c(-c2ccc(Cl)c(Cl)c2)c1
O=[N+]([O-])c1ccc2nc(Nc3cccc(C(F)(F)F)c3)c(Nc3cccc(C(F)(F)F)c3)nc2c1
C[C@H](Cc1ccc(CCc2ccc(C[C@@H](C)NC[C@H](O)c3cccc(Cl)c3)cc2)cc1)NC[C@H](O)c1cccc(Cl)c1
COc1ccc2nccc([C@@H](O)CN3CCC(NCc4cc5ccccc5[nH]4)CC3)c2n1
C=CCc1cccc(OC)c1OCCCON1C(N)=NC(N)=NC1(C)C
Cc1ccc2nc(-c3ccc(C=CC(=O)NC4CCN(Cc5ccccc5)CC4)cc3)[nH]c2c1
CCOc1c(OC)ccc2c1CCN(CCN1CCC(CNC(=O)c3ccc(-c4ccc(C#N)cc4)cc3)CC1)C2
Nc1ncc(-c2ccc(F)cc2)c2ccc(-c3cccc(F)c3)cc12
O=C(NCc1ccc(F)cc1)c1cc(Br)cc(N2CCN(c3ccncc3)CC2)c1
O=C(Nc1ccc(Cl)c(Cl)c1)N[C@H]1CCN(CCCCCNC(=O)[C@@H]2C[C@H]2c2ccc(Cl)c(Cl)c2)C1
CCOC(=O)c1ccc(COc2ccc(C)nc2)cc1
CC(=O)Oc1cc(C(=O)Nc2ccc(Cl)cc2)cc2ccccc12
O=C(NC1CCN(c2ccnc3cc(Cl)ccc23)C1)c1ccccc1F (configuration not stated)
COc1cccc2cc(C(=O)N[C@@H](CC(C)C)C(=O)N[C@H](/C=N/N3CCCC3=O)Cc3ccccc3)oc12
O=c1cc(NCCCNCc2csc(Br)c2Sc2ccc(Cl)cc2)[nH]c2ccccc12
CS(=O)(=O)Cc1ccc(Nc2nccc(NC3CCN(c4nccc(C(F)(F)F)n4)CC3)n2)cc1
CCOc1cc2c(cc1OCC)C(c1ccc(O)c(Cl)c1)NCC2 (configuration not stated)
COc1cc(CN2CCC(C(=O)Nc3ccc(-c4cccc(C)c4)cc3)CC2)ccc1O
CCCCCCn1c(Sc2ccc(C#N)c([N+](=O)[O-])c2)nnc1-c1ccc(N(C)C)cc1
Cc1ccc(NC(=O)c2ccc(N3CCN(c4ccncc4)CC3)cc2)cc1F
Cc1cccc2[nH]c(-c3cccc(-c4ccc(CNCc5cccc(N)c5)cc4)c3)nc12
O=C1OC2(CN1CC1CCN(Cc3ccc(O)c(Cl)c3)CC1)c1ccccc1-c1ccccc12
CCCN(Cc1nnc(-c2cccs2)o1)C(=O)CSc1nnnn1-c1ccc(C)c(C)c1
CCN1C(=O)N(CCC(C)C)C2(CCN(Cc3ccc(OC)cc3O)CC2)C1=O
COc1ccc2c(NN=Cc3cccc([N+](=O)[O-])c3)cc(C)nc2c1
Cn1cncc1C(=O)Nc1cccc(-c2cccc(-c3nc4ccc(C(F)(F)F)cc4[nH]3)c2)c1
N#Cc1ccc(-c2ccc(OCC(O)CN3CCCN(C(=O)C(c4ccc5c(c4)OCO5)N4CCN(C/C=C/c5ccccc5)CC4)CC3)cc2)cc1 (configuration not stated)
COC(=O)c1ccc2nc(-c3ccc(/C=C/C(=O)NC4CCN(Cc5ccccc5)CC4)cc3)[nH]c2c1
CC(=O)Nc1nnc(SCc2c(C)cc(C(C)(C)C)cc2C)s1
O=C(Cc1ccccc1)NC(CCN1CCC(N(C2CC2)S(=O)(=O)c2cccc(C(F)(F)F)c2)CC1)c1ccc(Cl)c(Cl)c1 (configuration not stated)
CN(C)c1ccc(-c2csc(C(=O)NC3CCN(CCC(C)(C)C)C3)c2)cc1 (configuration not stated)
Cc1ccc(CNC(=O)[C@H](Cc2ccccc2)Nc2cc(C)nc(Nc3ccccc3)n2)cc1
CCOC(=O)c1cccc(N/C(N)=N/c2nc(C)cc(NCCc3ccccc3)n2)c1
Cc1cccc2[nH]c(-c3ccc(-c4ccc(NC(=O)NCc5ccccc5)cc4)s3)nc12
COc1cccc(NC(=O)Nc2ccc(C)c(-c3ccc(C(=O)Nc4ccncc4)cc3)c2)c1
Cc1ccc(O)c(-c2cc(C(=O)Nc3ccc(S(=O)(=O)N4CCCC(C)C4)cc3)[nH]n2)c1 (configuration not stated)
CN(C)CCOC(=O)C1(O)CCC2CC1C2(C)C (configuration not stated)
COc1ccc(C=C2SC(=O)NC2=Nc2ccccc2)c(OC)c1
O=C(Nc1cccc(-c2cccc(-c3nc4ccc(C(F)(F)F)cc4[nH]3)c2)c1)c1ccoc1
Cc1ccc(Sc2ccc(NC(=O)CN3CCN(C(=O)c4ccco4)CC3)cc2)cc1C
